The text below walks through data of ChEMBL document CHEMBL1961873, “Compounds: GSK PKIS; Assays: Nanosyn kinase panel” (2012).

The term inhibition denotes how much of the control response was suppressed. Read a low inhibition as a response near the control.

Assay [1] has as its target T1, Serine/threonine-protein kinase D2 (Homo sapiens) (UniProt Q9BZL6).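 Further: mean value of PRKD2 inhibition, from the GSK PKIS screening panel.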
T1 sequence (whole entry): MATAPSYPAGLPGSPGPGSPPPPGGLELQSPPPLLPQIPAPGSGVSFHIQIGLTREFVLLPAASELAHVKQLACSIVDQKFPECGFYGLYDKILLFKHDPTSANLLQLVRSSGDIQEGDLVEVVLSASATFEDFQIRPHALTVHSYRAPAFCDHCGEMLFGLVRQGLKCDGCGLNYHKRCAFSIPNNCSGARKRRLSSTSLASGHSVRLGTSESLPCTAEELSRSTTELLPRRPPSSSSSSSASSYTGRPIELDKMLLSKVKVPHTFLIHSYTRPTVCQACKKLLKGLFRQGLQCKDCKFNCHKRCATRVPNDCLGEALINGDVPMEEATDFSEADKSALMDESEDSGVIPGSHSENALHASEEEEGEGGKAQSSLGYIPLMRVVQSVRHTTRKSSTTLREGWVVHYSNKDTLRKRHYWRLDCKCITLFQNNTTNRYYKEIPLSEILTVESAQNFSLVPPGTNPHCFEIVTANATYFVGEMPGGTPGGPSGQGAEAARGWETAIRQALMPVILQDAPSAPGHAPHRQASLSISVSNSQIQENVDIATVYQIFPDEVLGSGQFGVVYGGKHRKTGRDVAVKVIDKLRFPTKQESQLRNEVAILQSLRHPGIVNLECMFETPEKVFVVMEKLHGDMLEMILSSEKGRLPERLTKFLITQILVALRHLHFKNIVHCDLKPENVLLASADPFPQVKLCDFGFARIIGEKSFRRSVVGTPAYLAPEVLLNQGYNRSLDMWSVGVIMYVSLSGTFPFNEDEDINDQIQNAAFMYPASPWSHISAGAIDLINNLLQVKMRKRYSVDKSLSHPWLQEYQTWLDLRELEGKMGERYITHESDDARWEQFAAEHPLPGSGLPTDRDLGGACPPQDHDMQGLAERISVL
Particulars: at 1 µM.

In assay [2] the target is T2, Serine/threonine-protein kinase D3 (Homo sapiens) (UniProt O94806).
T2 sequence (whole entry): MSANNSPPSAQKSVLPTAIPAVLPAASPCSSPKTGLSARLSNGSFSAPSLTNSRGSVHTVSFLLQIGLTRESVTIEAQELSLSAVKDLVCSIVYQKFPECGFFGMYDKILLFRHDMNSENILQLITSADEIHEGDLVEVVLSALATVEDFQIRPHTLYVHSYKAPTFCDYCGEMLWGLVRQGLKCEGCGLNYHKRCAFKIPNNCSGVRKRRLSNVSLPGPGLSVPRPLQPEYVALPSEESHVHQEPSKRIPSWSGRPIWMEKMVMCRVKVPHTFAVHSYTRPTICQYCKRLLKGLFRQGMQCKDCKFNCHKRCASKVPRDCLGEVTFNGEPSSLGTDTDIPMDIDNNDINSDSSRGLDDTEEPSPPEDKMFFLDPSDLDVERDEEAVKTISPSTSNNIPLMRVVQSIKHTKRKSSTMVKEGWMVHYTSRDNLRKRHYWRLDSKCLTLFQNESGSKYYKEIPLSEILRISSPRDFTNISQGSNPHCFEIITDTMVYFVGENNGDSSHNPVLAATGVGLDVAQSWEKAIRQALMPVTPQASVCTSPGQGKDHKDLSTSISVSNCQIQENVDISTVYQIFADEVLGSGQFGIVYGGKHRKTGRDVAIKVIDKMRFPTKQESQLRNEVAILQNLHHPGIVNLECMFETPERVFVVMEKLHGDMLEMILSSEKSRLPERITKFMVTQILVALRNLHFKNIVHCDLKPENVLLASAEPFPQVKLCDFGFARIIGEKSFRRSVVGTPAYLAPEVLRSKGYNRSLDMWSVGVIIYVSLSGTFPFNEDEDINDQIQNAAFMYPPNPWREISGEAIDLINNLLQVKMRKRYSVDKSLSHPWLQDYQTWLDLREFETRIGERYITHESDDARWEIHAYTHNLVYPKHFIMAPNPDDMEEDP
Particulars: at 0.1 µM.

In assay [3] the target is T2, Serine/threonine-protein kinase D3 (Homo sapiens). Particulars: at 1 µM.
The target of assay [4] is T3, cGMP-dependent protein kinase 1 (Homo sapiens) (UniProt Q13976).
T3 sequence (whole entry): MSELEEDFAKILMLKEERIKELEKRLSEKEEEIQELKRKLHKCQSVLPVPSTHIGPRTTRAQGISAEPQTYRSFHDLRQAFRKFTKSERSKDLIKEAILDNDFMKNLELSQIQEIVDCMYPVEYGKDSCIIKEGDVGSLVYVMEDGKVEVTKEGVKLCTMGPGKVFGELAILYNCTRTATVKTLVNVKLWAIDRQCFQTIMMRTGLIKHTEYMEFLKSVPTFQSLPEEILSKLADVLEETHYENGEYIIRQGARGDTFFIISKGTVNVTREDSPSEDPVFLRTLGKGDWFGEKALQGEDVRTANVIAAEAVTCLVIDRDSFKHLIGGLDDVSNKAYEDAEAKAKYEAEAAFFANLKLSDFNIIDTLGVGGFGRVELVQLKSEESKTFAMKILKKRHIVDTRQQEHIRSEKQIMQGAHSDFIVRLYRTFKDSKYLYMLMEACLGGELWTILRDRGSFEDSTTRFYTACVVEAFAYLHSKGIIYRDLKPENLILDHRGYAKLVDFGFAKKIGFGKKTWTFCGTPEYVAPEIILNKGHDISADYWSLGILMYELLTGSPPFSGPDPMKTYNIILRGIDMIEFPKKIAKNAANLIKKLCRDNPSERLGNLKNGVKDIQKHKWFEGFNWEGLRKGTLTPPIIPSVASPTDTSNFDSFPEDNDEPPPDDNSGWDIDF
Particulars: at 0.1 µM.

Assay [5] has as its target T3, cGMP-dependent protein kinase 1 (Homo sapiens). The following applies: at 1 µM.
For assay [6], the target named is T4, cGMP-dependent protein kinase 2 (Homo sapiens) (UniProt Q13237).
T4 sequence (whole entry): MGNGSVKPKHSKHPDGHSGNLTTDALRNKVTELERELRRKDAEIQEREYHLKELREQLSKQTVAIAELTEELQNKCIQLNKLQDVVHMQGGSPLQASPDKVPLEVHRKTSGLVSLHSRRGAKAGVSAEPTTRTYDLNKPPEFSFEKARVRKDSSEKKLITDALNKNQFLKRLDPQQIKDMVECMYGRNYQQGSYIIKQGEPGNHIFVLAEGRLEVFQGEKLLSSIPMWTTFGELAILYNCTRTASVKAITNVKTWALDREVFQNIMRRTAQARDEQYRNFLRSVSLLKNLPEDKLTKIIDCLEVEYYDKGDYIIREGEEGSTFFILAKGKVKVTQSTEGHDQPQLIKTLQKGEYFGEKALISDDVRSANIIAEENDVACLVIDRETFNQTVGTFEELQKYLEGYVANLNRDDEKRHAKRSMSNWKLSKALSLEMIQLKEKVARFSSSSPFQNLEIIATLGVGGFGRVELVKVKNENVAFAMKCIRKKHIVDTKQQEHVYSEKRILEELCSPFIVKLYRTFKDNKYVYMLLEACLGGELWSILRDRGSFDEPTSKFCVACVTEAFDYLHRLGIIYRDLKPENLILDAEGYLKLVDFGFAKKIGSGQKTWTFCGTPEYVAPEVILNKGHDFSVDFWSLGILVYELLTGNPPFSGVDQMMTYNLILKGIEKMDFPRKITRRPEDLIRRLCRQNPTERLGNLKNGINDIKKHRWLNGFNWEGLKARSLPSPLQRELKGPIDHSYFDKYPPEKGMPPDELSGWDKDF
The following applies: at 0.1 µM.

Assay [7] deals with T4, cGMP-dependent protein kinase 2 (Homo sapiens). Particulars: at 1 µM.
For assay [8], the target named is T5, cAMP-dependent protein kinase catalytic subunit PRKX (Homo sapiens) (UniProt P51817).
T5 sequence (whole entry): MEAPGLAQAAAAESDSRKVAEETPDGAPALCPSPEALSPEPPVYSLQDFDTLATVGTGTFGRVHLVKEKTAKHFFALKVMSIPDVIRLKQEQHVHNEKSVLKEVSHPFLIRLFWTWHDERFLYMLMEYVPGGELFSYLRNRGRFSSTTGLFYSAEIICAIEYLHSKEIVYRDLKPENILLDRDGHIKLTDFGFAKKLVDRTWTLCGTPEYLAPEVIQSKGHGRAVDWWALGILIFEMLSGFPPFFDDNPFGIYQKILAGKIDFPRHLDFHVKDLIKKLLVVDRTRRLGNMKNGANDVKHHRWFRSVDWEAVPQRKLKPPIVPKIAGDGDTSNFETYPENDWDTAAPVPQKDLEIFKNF
Particulars: at 0.1 µM.

Assay [9] addresses T5, cAMP-dependent protein kinase catalytic subunit PRKX (Homo sapiens). The following applies: at 1 µM.
Assay [10] has as its target Rho-associated protein kinase 1 (Homo sapiens) (UniProt Q13464). The following applies: at 0.1 µM.
Assay [11] shares this target. Particulars: at 1 µM.
In assay [12] the target is Rho-associated protein kinase 2 (Homo sapiens) (UniProt O75116). Particulars: at 0.1 µM.
Assay [13] has the same target. Particulars: at 1 µM.
Assay [14] deals with Ribosomal protein S6 kinase alpha-1 (Homo sapiens) (UniProt Q15418). The following applies: at 0.1 µM.
For assay [15] the target is unchanged. Particulars: at 1 µM.
Assay [16] has as its target Ribosomal protein S6 kinase alpha-3 (Homo sapiens) (UniProt P51812). Particulars: at 0.1 µM.
Assay [17] has the same target. The following applies: at 1 µM.
For assay [18], the target named is Ribosomal protein S6 kinase alpha-2 (Homo sapiens) (UniProt Q15349). The following applies: at 0.1 µM.
Assay [19] shares this target. Particulars: at 1 µM.
Assay [20] has as its target Ribosomal protein S6 kinase alpha-6 (Homo sapiens) (UniProt Q9UK32). Particulars: at 0.1 µM.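 Further: reported value is the mean inhibition of RSK4, from the GSK PKIS kinase inhibitor screen.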

Ribosomal protein S6 kinase alpha-2 (Homo sapiens), sequence (Q15349 whole entry): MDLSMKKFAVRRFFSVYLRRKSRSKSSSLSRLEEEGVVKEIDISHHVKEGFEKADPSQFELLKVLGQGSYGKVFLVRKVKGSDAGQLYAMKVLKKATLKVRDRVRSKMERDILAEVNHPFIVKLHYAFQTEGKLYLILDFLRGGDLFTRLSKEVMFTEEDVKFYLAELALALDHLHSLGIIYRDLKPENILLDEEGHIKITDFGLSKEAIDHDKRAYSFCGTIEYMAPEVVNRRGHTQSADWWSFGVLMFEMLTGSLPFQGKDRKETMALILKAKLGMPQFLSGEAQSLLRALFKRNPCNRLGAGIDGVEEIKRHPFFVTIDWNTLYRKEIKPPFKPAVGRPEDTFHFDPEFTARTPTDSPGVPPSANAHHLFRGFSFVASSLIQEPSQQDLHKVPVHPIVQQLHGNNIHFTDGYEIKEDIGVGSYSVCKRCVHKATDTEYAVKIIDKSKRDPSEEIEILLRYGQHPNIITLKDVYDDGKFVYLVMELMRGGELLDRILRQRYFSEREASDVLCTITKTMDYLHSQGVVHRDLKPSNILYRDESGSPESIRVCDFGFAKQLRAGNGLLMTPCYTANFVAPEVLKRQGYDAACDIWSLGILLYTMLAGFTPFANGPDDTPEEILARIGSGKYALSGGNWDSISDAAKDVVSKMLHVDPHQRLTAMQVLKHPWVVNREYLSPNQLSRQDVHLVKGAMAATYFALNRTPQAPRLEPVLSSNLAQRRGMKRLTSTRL
Rho-associated protein kinase 1 (Homo sapiens), sequence (Q13464 2-1354 limits assumed): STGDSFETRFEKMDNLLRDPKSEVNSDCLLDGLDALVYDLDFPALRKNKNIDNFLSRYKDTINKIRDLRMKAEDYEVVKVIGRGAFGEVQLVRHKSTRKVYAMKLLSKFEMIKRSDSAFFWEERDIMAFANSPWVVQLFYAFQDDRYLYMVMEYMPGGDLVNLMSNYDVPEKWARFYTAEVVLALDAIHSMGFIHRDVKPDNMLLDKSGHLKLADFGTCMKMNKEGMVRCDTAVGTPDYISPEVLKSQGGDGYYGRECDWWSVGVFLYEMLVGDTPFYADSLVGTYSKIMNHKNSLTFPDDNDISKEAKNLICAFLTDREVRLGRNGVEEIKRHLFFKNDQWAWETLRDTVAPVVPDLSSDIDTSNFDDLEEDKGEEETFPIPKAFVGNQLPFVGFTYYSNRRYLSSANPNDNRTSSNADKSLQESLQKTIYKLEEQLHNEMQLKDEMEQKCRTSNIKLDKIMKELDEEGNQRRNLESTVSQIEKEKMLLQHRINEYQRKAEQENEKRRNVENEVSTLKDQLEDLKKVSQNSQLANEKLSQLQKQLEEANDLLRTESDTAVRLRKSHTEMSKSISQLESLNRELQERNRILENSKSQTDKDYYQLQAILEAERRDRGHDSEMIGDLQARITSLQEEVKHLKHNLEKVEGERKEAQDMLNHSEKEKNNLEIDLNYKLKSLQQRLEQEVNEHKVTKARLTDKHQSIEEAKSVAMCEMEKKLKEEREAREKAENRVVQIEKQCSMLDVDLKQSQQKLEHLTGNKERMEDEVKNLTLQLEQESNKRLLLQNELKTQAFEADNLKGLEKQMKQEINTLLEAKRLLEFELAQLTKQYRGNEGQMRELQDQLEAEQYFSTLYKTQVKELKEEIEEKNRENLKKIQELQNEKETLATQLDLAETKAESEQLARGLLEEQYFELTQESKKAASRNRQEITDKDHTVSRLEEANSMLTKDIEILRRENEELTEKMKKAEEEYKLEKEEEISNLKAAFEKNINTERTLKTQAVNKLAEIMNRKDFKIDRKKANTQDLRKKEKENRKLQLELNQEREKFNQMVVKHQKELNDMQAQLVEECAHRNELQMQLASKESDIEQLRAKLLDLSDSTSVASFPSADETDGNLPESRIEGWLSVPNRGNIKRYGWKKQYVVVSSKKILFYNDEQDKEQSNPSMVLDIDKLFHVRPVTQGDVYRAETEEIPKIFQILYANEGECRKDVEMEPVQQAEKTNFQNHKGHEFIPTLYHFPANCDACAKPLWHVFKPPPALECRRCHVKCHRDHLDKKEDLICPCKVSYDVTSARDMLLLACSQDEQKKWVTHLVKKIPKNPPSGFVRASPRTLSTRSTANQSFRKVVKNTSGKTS
Rho-associated protein kinase 2 (Homo sapiens), sequence (O75116 whole entry, looked up): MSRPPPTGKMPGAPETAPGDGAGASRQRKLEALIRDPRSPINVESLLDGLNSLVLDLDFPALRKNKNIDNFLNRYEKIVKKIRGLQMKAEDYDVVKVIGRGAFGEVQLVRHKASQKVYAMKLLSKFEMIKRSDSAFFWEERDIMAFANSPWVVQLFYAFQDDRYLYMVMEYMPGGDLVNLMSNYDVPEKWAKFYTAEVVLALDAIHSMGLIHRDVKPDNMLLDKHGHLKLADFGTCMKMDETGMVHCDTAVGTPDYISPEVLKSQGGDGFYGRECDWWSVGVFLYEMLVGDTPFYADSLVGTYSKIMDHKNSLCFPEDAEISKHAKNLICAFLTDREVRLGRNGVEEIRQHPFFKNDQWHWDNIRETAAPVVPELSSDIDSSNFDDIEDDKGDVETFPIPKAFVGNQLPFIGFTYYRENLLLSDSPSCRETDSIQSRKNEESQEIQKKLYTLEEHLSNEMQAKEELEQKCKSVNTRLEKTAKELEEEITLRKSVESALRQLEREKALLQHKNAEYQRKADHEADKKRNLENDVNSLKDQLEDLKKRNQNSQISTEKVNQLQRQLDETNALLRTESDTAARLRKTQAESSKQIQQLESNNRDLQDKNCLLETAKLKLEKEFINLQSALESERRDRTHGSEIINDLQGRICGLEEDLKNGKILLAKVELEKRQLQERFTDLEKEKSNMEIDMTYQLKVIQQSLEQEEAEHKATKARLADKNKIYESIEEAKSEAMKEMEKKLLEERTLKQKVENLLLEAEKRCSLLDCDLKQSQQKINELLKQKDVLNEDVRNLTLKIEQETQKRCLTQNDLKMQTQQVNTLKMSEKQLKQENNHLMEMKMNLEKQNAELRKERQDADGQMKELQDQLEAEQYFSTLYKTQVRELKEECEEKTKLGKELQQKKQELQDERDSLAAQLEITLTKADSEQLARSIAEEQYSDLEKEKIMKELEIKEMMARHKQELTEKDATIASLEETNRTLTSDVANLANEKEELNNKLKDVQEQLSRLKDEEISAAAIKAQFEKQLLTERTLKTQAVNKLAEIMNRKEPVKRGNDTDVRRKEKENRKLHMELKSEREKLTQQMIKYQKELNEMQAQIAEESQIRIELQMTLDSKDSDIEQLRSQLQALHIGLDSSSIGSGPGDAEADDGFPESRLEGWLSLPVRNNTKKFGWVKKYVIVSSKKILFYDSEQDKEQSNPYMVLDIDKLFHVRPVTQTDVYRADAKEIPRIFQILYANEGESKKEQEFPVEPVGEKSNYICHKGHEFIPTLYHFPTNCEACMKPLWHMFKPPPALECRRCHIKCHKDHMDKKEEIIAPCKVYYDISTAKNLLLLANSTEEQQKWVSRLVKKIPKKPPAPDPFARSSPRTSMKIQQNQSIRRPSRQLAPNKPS
Ribosomal protein S6 kinase alpha-1 (Homo sapiens), sequence (Q15418 whole entry): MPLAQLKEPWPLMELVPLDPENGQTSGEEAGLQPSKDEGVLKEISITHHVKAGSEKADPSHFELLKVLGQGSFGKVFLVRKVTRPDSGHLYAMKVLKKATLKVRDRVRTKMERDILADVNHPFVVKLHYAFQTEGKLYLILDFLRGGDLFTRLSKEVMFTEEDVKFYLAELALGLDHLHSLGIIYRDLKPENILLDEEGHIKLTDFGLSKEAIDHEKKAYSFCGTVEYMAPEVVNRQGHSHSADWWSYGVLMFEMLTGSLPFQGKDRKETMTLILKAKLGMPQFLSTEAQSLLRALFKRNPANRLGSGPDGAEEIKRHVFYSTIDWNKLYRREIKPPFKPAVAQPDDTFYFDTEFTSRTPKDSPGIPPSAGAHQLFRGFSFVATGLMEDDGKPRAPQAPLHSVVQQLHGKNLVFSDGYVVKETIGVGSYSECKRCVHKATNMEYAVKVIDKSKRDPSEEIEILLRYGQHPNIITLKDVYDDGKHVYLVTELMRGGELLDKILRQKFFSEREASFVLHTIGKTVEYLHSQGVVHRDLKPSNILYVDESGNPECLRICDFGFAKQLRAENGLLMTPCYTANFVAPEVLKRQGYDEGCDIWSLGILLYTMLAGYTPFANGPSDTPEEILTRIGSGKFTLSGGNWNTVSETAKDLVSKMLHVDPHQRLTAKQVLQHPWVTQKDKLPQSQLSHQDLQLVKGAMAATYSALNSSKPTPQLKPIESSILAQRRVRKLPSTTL
Ribosomal protein S6 kinase alpha-6 (Homo sapiens), sequence (Q9UK32 whole entry): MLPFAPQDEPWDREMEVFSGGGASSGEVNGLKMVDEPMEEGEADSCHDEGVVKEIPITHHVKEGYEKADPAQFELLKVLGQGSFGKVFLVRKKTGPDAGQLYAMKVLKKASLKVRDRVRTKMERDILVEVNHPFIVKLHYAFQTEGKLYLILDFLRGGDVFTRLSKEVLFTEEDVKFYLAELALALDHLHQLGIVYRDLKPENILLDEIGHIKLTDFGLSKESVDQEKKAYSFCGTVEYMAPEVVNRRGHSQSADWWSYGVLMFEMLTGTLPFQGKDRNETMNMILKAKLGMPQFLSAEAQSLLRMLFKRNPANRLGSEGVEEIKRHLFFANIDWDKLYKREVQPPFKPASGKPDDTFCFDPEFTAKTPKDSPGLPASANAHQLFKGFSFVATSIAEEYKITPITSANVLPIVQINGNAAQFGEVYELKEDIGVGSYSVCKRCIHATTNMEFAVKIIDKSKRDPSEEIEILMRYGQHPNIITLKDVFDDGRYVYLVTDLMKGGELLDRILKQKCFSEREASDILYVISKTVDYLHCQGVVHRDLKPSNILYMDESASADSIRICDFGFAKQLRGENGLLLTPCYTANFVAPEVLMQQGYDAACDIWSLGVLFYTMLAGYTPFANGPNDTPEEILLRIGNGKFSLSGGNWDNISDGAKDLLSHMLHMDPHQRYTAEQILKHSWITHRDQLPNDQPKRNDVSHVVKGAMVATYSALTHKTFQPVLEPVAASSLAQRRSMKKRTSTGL

Consider `Cc1nn(C)c2cc(N(C)c3ccnc(Nc4cccc(S(N)(=O)=O)c4)n3)ccc12`, for which the inhibition in [1] worked out at 4.2%; in [2] it was 2.9%; in assay [3], 3.56%; in [4], 4.25%; in assay [5], 6.59%; in assay [6], 2.42%. The inhibition in assay [7] is 5.81%; in assay [8], 2.89%; in [9] it was 5.35%; in assay [10], 1.17%; in [11], 2.24%; in assay [12], 2.09%. Besides, the inhibition in assay [13] is 3.32%; in assay [14], 1.77%; in assay [15], 3.73%; in assay [16], 1.39%; in assay [17], 6.38%; in assay [18], 2.93%. The results for the inhibition in assay [19] and in assay [20] were 4.46% and 2.03%, respectively.

For the compound `CC1=C(C(=O)Nc2ccc3[nH]ncc3c2)C(c2ccc(Cl)c(Cl)c2)CC(=O)N1` (stereo not given), the inhibition in [1] is 5.98%; in [2] it was 1.11%; in assay [3], 9.26%; in [4], 10.1%; in assay [5] it was 50%; in [6], 5.19%. In addition, the inhibition in assay [7] came out at 34.7%; in assay [8], 14.8%; in assay [9], 59.2%; in assay [10] it was 68.6%; in assay [11], 91.8%; in assay [12], 71.2%. In addition, the inhibition in assay [13] stood at 89.9%; in assay [14], 3.44%; in [15], 23.6%; in assay [16] it was 1.88%; in assay [17], 18.9%; in assay [18] it was 0.64%. Also, the figures for the inhibition in assay [19] and in assay [20] were 13.2% and 0.12%, respectively.

Take `CN1CCC(C(=O)Nc2n[nH]c3nnc(-c4ccccc4)cc23)CC1`: the inhibition was found to be 6.42% in [1]; 4.65% in [2]; 5.47% in assay [3]; 3.6% in assay [4]; 5.14% in assay [5]; 2.49% in assay [6]. Also, the inhibition in assay [7] came to 4.4%; in assay [8], 3.15%; in [9], 6.09%; in assay [10], 7.45%; in [11] it was 1.3%; in assay [12], 3.27%. Moreover, the inhibition in assay [13] was determined as 7.43%; in assay [14] it was 2.04%; in assay [15] it was 3.41%; in [16], 1.58%; in assay [17], 3.98%; in assay [18], 2.42%. Moreover, the inhibition came out at 3.15% in assay [19] and 0.86% in assay [20].
